An excerpt weighted towards active compounds, which were near 3.2% of everything screened.
Mtb bLac sens: beta-lactam sensitization of Mtb H37Rv. M. tuberculosis H37Rv growth with meropenem, percent inhibition. inhibition, % at 25 µM. 330,000 tested, 0.27% active; call rule not given here;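 also: growth measured after seven days incubation then overnight dye step; 0% = bacteria only wells and 100% = bacteria with antibiotic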
GDH-TPI inh: inhibits GDH-TPI coupling enzymes, artifact for Mtb FBA screen | GDH-TPI coupled enzyme counterscreen, NADH absorbance | inhibition, % at 4.8 µM | 360,000 tested, 1.2% active; in the data active = inhibition above about 30%;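 also: 0% = DMSO wells and 100% = wells lacking the enzyme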
Mtb FBA inh: inhibitors of M. tuberculosis fructose-bisphosphate aldolase. P9WQA3. purified M. tuberculosis FBA, fluorescence read-out. inhibition, % at 1 µM. 360,000 tested, 2.3% active; in the data active = inhibition above about 27%;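 also: 0% = vehicle and 100% = reference inhibitor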
PriA SSB inh: inhibitors of Klebsiella pneumoniae PriA binding to SSB C-terminal tail. AlphaScreen SSBct-PriA binding, biotinylated peptide. inhibition, % at 33 µM. 430,000 tested, 0.6% active; in the data active = inhibition mostly above about 37%, no sharp cut-off; inactive = mostly below about 20%;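 also: plate controls were negative control peptide for no effect and reference peptide for full effect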
UGM FP inh: blocks M. tuberculosis UGM enzyme; purified UGM, fluorescence polarization probe displacement; inhibition, % at 10 µM; AID 504406; P9WIQ1; 320,000 tested, 0.06% active; in the data active = inhibition above about 10%, passing the limit was not always enough
Target sequence (P9WIQ1 whole entry, looked up): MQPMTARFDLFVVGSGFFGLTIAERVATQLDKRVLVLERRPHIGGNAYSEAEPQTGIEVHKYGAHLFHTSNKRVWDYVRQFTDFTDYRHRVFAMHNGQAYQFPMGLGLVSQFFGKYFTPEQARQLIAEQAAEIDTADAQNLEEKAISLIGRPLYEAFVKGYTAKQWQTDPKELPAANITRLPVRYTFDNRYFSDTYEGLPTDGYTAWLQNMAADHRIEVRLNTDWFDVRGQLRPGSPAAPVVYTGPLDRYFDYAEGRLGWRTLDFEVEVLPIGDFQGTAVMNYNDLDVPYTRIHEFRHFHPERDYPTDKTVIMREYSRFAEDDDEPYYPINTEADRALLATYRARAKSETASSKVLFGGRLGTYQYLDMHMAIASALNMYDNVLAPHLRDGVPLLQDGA
Rv3671c inh: inhibitors of M. tuberculosis serine protease Rv3671c | 320,000 tested, 0.048% active | inhibition, % at 5.96 µM | P9WHR9 | AID 2606; in the data active = inhibition above about 38%;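 also: extracellular domain of Rv3671c used as enzyme; 0% = enzyme with DMSO and 100% = no enzyme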
* = called active by the depositor.

CCN1CCCC1CNC(=O)c1cc2ccc(OC)cc2[nH]1 (stereo not given) was read as Mtb bLac sens -4.0, GDH-TPI inh 14.0, Mtb FBA inh 7.4, PriA SSB inh -4.5 and UGM FP inh -0.3.
Screening CCn1cc(/C=C(\NC(=O)c2ccccc2F)C(=O)NCCCn2ccnc2)c2ccccc21 returned Mtb bLac sens 2.8, GDH-TPI inh 32.8*, Mtb FBA inh -5.1, PriA SSB inh 11.4, UGM FP inh -0.3 and Rv3671c inh 5.2.
For COC(=O)[C@@H]1C[C@H]2CC[C@H](O)C[C@H]2N1Cc1ccc(C(C)(C)C)cc1 the results were Mtb bLac sens -6.8, GDH-TPI inh 17.6, Mtb FBA inh 3.8, PriA SSB inh 100.7*, UGM FP inh -0.6 and Rv3671c inh -2.8.
Cc1cc(OCC(=O)N2CCC(C(N)=O)CC2)c2c(C)c(C)c(=O)oc2c1 was read as Mtb bLac sens -5.5, GDH-TPI inh -6.9, Mtb FBA inh 7.3, PriA SSB inh 1.0, UGM FP inh 0.2 and Rv3671c inh -10.2.
COc1ccc(-c2nc3nc4ccccc4nc3n2C[C@H]2CCCO2)cc1 was read as PriA SSB inh -4.0.
CNC(=S)N1N=C(c2cccs2)CC1c1ccc(F)cc1 (stereo not given) was read as Mtb bLac sens -1.7, GDH-TPI inh 36.2*, Mtb FBA inh 8.3, PriA SSB inh -18.6, UGM FP inh -4.8 and Rv3671c inh 4.6.
`Nc1nc(NCCOCCO)nc(NCc2ccccc2)c1[N+](=O)[O-]` gave Mtb bLac sens 3.1, GDH-TPI inh 27.0, Mtb FBA inh 1.6, PriA SSB inh 5.3 and UGM FP inh 5.5.
For Cc1ccc2nc(-c3ccccc3)c(NC(=O)c3ccco3)n2c1 the results were Mtb bLac sens 3.3, GDH-TPI inh 0.0, Mtb FBA inh -0.6, PriA SSB inh 7.4, UGM FP inh 0.6 and Rv3671c inh -1.7.
`S=c1[nH]cccc1-c1nc2ccccc2[nH]1` gave PriA SSB inh 17.0.
Screening CCN(Cc1ccccc1)S(=O)(=O)c1ccc(C(=O)N(CCCN(C)C)c2nc3cc4c(cc3s2)OCCO4)cc1 returned Mtb bLac sens 48.6, GDH-TPI inh -2.9, Mtb FBA inh -0.1, PriA SSB inh 47.0*, UGM FP inh 0.8 and Rv3671c inh 9.8.
Screening C=C(C)COc1ccc2c(C)c(CC(=O)N3C[C@H]4C[C@@H](C3)c3cccc(=O)n3C4)c(=O)oc2c1C returned Mtb bLac sens -6.8, GDH-TPI inh 12.5, Mtb FBA inh 124.5*, UGM FP inh -1.3 and Rv3671c inh -9.2.
Cc1ccc(S(=O)(=O)c2cc3c(=O)n4ccccc4nc3n(Cc3ccco3)c2=N)cc1C was read as Mtb bLac sens -1.2, PriA SSB inh -8.3, UGM FP inh -0.6 and Rv3671c inh -0.5.
`COc1cc(C(=O)Nc2ccc(-c3nc4cc(C)ccc4o3)c(O)c2)cc(OC)c1OC` gave Mtb bLac sens -4.2, GDH-TPI inh 34.3*, Mtb FBA inh 11.1, PriA SSB inh -33.4, UGM FP inh 0.5 and Rv3671c inh 7.4.
Screening COc1cccc(C=NNC(=O)C(C)n2nnc3ccccc32)c1 (stereo not given) returned PriA SSB inh -4.2.
Screening O=c1c2ccccc2[nH]c2ccc(F)cc12 returned Mtb bLac sens 5.3, GDH-TPI inh 4.8, Mtb FBA inh 156.3*, PriA SSB inh -19.8, UGM FP inh 1.1 and Rv3671c inh -4.4.
c1ccc2c(-c3cc(C4CCNCC4)[nH]n3)cccc2c1 was read as Mtb bLac sens 16.4, GDH-TPI inh -6.8, Mtb FBA inh 2.5, PriA SSB inh 39.0*, UGM FP inh 1.4 and Rv3671c inh 8.6.
For CCOc1cc(-c2cccc(Cl)c2)nc2ccc(C(=O)N3CCN(C(=O)c4ccco4)CC3)cc12 the results were PriA SSB inh -14.0.
For CC(=NNC(=O)c1ccn(C)n1)c1ccc(NC(=O)c2cccc(F)c2)cc1 the results were PriA SSB inh -5.6.
Screening Cc1cc2[nH]c(=O)c(=O)[nH]c2cc1S(=O)(=O)NCc1ccc(Cl)cc1 returned Mtb bLac sens inconclusive, GDH-TPI inh 23.8, Mtb FBA inh 48.1*, PriA SSB inh -6.0, UGM FP inh -0.5 and Rv3671c inh 4.6.
CCn1cc(/C=C(\NC(=O)c2ccccc2)C(=O)NCCCN2CCOCC2)c2ccccc21 was read as Mtb bLac sens -4.2, GDH-TPI inh 39.7*, Mtb FBA inh -2.0, PriA SSB inh 7.8, UGM FP inh 2.2 and Rv3671c inh 4.0.
COc1cc2c(cc1OC)C(c1ccc(-c3cc(Cl)ccc3Cl)o1)=NCC2 was read as Mtb bLac sens 43.1, GDH-TPI inh 14.2, Mtb FBA inh 0.5, PriA SSB inh 16.5, UGM FP inh 1.2 and Rv3671c inh -4.2.
Screening N#Cc1c(C(F)(F)F)cc(=O)n2c1[nH]c1ccccc12 returned Mtb bLac sens -0.6, GDH-TPI inh 3.5, Mtb FBA inh active, PriA SSB inh 4.5 and UGM FP inh 1.2.
CNC(=O)c1c(NC(=O)c2ccc(C(C)(C)C)cc2)sc2c1CCCCC2 was read as PriA SSB inh -3.0.
`O=C(CN1CC(=O)Oc2ccccc21)Nc1nc(-c2ccccn2)cs1` gave PriA SSB inh 100.0*.
Screening COc1cc(C=NNc2ccc(Cl)c(C(=O)O)c2)ccc1OC(=O)c1ccco1 returned PriA SSB inh 6.0.
Screening COc1ccc(/C=C/C(=O)C2(O)CCCCC2)cc1 returned Mtb bLac sens -7.2, GDH-TPI inh 38.8*, Mtb FBA inh -0.4, PriA SSB inh -3.5, UGM FP inh -1.9 and Rv3671c inh 0.8.
`CCOC(=O)N1CCC(Nc2c(-c3ccccc3)c(=O)c2=O)CC1` gave Mtb bLac sens 3.8, GDH-TPI inh 11.4, Mtb FBA inh -2.5, PriA SSB inh 5.0, UGM FP inh 0.3 and Rv3671c inh -0.5.
`O=C(Nc1ccc(-c2nc3ncccc3o2)cc1)c1ccc(Br)o1` gave Mtb bLac sens -5.2, GDH-TPI inh 57.0*, Mtb FBA inh 14.3, PriA SSB inh -2.1, UGM FP inh 10.0 and Rv3671c inh -48.5.
O=C1c2ccccc2NC2CCCCC12 (stereo not given) was read as Mtb bLac sens 8.2, GDH-TPI inh 8.5, Mtb FBA inh -0.1, PriA SSB inh -6.0, UGM FP inh -0.3 and Rv3671c inh 2.9.
`COc1cccc(NC(=S)NCc2ccc3c(c2)cc(C)n3C)c1` gave GDH-TPI inh 2.6, Mtb FBA inh 0.5 and PriA SSB inh 23.7.
Screening Cc1nc(-n2cccc2)sc1C(=O)N1C2CCC1CC(S(=O)(=O)c1ccccc1)C2 (stereo not given) returned PriA SSB inh -5.0.
For Cc1cc(C)cc(Cn2c3ccc(NC(=O)NCCc4cccs4)cc3c(=O)n2C)c1 the results were GDH-TPI inh 4.0 and Mtb FBA inh 171.1*.
For COc1cc2ccccc2cc1C(=O)N(CCN(C)C)c1nc2ccc(C)cc2s1 the results were Mtb bLac sens 67.2, GDH-TPI inh 3.5, Mtb FBA inh 1.9, PriA SSB inh 35.7, UGM FP inh -2.0 and Rv3671c inh 2.7.
O=C(O)c1cc(-c2cccs2)nc2ccc(Br)cc12 was read as Mtb bLac sens 0.8, GDH-TPI inh 13.0, Mtb FBA inh 17.3, UGM FP inh -0.5 and Rv3671c inh 5.4.

Screening data as filed in PubChem BioAssay.
